# The supplement of paper PMC8975748
# Where a name gives a salt, the structure may show the parent alone. ± gives the standard deviation of the averaged measurements.
# How the values were obtained:
# [1] = tested on: Saccharomyces cerevisiae BY4741 SeMeCo community; experiment: mean cell size (pixel area) (pixels); higher = larger cells; settings: 10 µM; 24 h; SM minimal medium
# Method in brief: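 A fluorescent Saccharomyces cerevisiae BY4741 community carrying four plasmids was used, with each plasmid complementing one auxotrophy and bearing a fluorescent marker. An overnight preculture at OD600 = 1.0 was diluted to OD600 = 0.3, and 70 µl went into 384-well plates acoustically predosed with drug (final 10 µM) in SM medium for 24 h. After paraformaldehyde fixation, cells were imaged by automated confocal microscopy and analysed in Harmony, giving the mean cell pixel area per well. Each value is the average of 3 replicates. Same SeMeCo high-content imaging drug screen: Selleck FDA-approved drugs at 10 µM, 24 h in SM medium, 384-well plates, 3 replicates.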
# [2] = tested on: Saccharomyces cerevisiae BY4741 SeMeCo community; experiment: z-score of prototroph abundance vs DMSO median; higher = larger share of this subpopulation than in DMSO controls; settings: 10 µM; 24 h; SM minimal medium; subpopulation (auxotrophy): Prototroph
# Method in brief: (§1)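 Subpopulation abundance was reported as a z-score against the median of vehicle wells. The Saccharomyces cerevisiae BY4741 community, carrying four plasmids that each restored one auxotrophy and encoded a distinct fluorescent protein, was grown 24 h in minimal SM medium in 384-well plates holding library drugs at 10 µM final. Cells were paraformaldehyde-fixed and imaged by automated confocal microscopy, with single-auxotroph fluorescent strains used for thresholds and autofluorescence correction.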
# [3] = tested on: Saccharomyces cerevisiae BY4741 SeMeCo community; experiment: z-score of subpopulation abundance vs DMSO median, subpopulation auxotrophic for M; higher = larger share of this subpopulation than in DMSO controls; settings: 10 µM; 24 h; SM minimal medium; subpopulation (auxotrophy): M
# Method in brief: as §1
# [4] = tested on: Saccharomyces cerevisiae BY4741 SeMeCo community; experiment: z-score of subpopulation abundance vs DMSO median, subpopulation auxotrophic for U; higher = larger share of this subpopulation than in DMSO controls; settings: 10 µM; 24 h; SM minimal medium; subpopulation (auxotrophy): U
# Method in brief: as §1
# [5] = tested on: Saccharomyces cerevisiae BY4741 SeMeCo community; experiment: z-score of subpopulation abundance vs DMSO median, subpopulation auxotrophic for LU; higher = larger share of this subpopulation than in DMSO controls; settings: 10 µM; 24 h; SM minimal medium; subpopulation (auxotrophy): LU
# Method in brief: as §1
# [6] = tested on: Saccharomyces cerevisiae BY4741 SeMeCo community; experiment: z-score of subpopulation abundance vs DMSO median, subpopulation auxotrophic for LM; higher = larger share of this subpopulation than in DMSO controls; settings: 10 µM; 24 h; SM minimal medium; subpopulation (auxotrophy): LM
# Method in brief: as §1
# [7] = tested on: Saccharomyces cerevisiae BY4741 SeMeCo community; experiment: z-score of subpopulation abundance vs DMSO median, subpopulation auxotrophic for HM; higher = larger share of this subpopulation than in DMSO controls; settings: 10 µM; 24 h; SM minimal medium; subpopulation (auxotrophy): HM
# Method in brief: as §1
# [8] = tested on: Saccharomyces cerevisiae BY4741 SeMeCo community; experiment: z-score of subpopulation abundance vs DMSO median, subpopulation auxotrophic for HU; higher = larger share of this subpopulation than in DMSO controls; settings: 10 µM; 24 h; SM minimal medium; subpopulation (auxotrophy): HU
# Method in brief: as §1
# [9] = tested on: Saccharomyces cerevisiae BY4741 SeMeCo community; experiment: z-score of subpopulation abundance vs DMSO median, subpopulation auxotrophic for UM; higher = larger share of this subpopulation than in DMSO controls; settings: 10 µM; 24 h; SM minimal medium; subpopulation (auxotrophy): UM
# Method in brief: as §1
# [10] = tested on: Saccharomyces cerevisiae BY4741 SeMeCo community; experiment: z-score of subpopulation abundance vs DMSO median, subpopulation auxotrophic for HL; higher = larger share of this subpopulation than in DMSO controls; settings: 10 µM; 24 h; SM minimal medium; subpopulation (auxotrophy): HL
# Method in brief: as §1
# [11] = tested on: Saccharomyces cerevisiae BY4741 SeMeCo community; experiment: z-score of subpopulation abundance vs DMSO median, subpopulation auxotrophic for HLU; higher = larger share of this subpopulation than in DMSO controls; settings: 10 µM; 24 h; SM minimal medium; subpopulation (auxotrophy): HLU
# Method in brief: as §1
# [12] = tested on: Saccharomyces cerevisiae BY4741 SeMeCo community; experiment: z-score of subpopulation abundance vs DMSO median, subpopulation auxotrophic for HLM; higher = larger share of this subpopulation than in DMSO controls; settings: 10 µM; 24 h; SM minimal medium; subpopulation (auxotrophy): HLM
# Method in brief: as §1
# [13] = tested on: Saccharomyces cerevisiae BY4741 SeMeCo community; experiment: z-score of subpopulation abundance vs DMSO median, subpopulation auxotrophic for HUM; higher = larger share of this subpopulation than in DMSO controls; settings: 10 µM; 24 h; SM minimal medium; subpopulation (auxotrophy): HUM
# Method in brief: as §1
# [14] = tested on: Saccharomyces cerevisiae BY4741 SeMeCo community; experiment: z-score of subpopulation abundance vs DMSO median, subpopulation auxotrophic for LUM; higher = larger share of this subpopulation than in DMSO controls; settings: 10 µM; 24 h; SM minimal medium; subpopulation (auxotrophy): LUM
# Method in brief: as §1
# [15] = tested on: Saccharomyces cerevisiae BY4741 SeMeCo community; experiment: z-score of subpopulation abundance vs DMSO median, subpopulation auxotrophic for HLUM; higher = larger share of this subpopulation than in DMSO controls; settings: 10 µM; 24 h; SM minimal medium; subpopulation (auxotrophy): HLUM
# Method in brief: as §1
# [16] = tested on: Saccharomyces cerevisiae BY4741 SeMeCo community; experiment: z-score of subpopulation abundance vs DMSO median, subpopulation auxotrophic for L; higher = larger share of this subpopulation than in DMSO controls; settings: 10 µM; 24 h; SM minimal medium; subpopulation (auxotrophy): L
# Method in brief: as §1
# [17] = tested on: Saccharomyces cerevisiae BY4741 SeMeCo community; experiment: z-score of subpopulation abundance vs DMSO median, subpopulation auxotrophic for H; higher = larger share of this subpopulation than in DMSO controls; settings: 10 µM; 24 h; SM minimal medium; subpopulation (auxotrophy): H
# Method in brief: as §1
SMILES,mean cell size [1],z-score of prototroph abundance [2],z-score of subpopulation abundance [3],z-score of subpopulation abundance [4],z-score of subpopulation abundance [5],z-score of subpopulation abundance [6],z-score of subpopulation abundance [7],z-score of subpopulation abundance [8],z-score of subpopulation abundance [9],z-score of subpopulation abundance [10],z-score of subpopulation abundance [11],z-score of subpopulation abundance [12],z-score of subpopulation abundance [13],z-score of subpopulation abundance [14],z-score of subpopulation abundance [15],z-score of subpopulation abundance [16],z-score of subpopulation abundance [17]
CC(C)[N+]1(C)[C@@H]2CC[C@H]1C[C@@H](OC(=O)C(CO)c1ccccc1)C2 (stereo partly specified) [Ipratropium Bromide],12.4 ± 0.27,0.41,-0.02,-0.33,0.15,0.93,-0.34,-0.22,-0.31,-0.04,-0.02,-0.71,-0.65,-0.28,0.07,,
CC(=O)O[C@H]1C[C@@]2(C)[C@@H](C[C@@H](O)[C@H]3[C@@]4(C)CC[C@@H](O)[C@@H](C)[C@@H]4CC[C@@]32C)/C1=C(\CCC=C(C)C)C(=O)O [Fusidate Sodium],,-0.65,0,0.34,0.21,-0.02,0.57,2,-0.27,1.13,1.2,,1.17,-0.25,-0.08,-0.11,1.44
CC[C@H]1OC(=O)[C@H](C)[C@@H](O[C@H]2C[C@@](C)(OC)[C@@H](O)[C@H](C)O2)[C@H](C)[C@@H](O[C@@H]2O[C@H](C)C[C@H](N(C)C)[C@H]2O)[C@](C)(O)C[C@@H](C)C(=O)[C@H](C)[C@@H](O)[C@]1(C)O [Erythromycin],,,0.24,,0.03,1.38,,-0.18,,2.42,1,,,,0.28,1.96,1
C[C@H]1c2cccc(O)c2C(O)=C2C(=O)[C@]3(O)C(O)=C(C(N)=O)C(=O)[C@@H](N(C)C)[C@@H]3[C@@H](O)[C@@H]21 [Doxycycline],,1.27,0.04,-0.63,-0.52,-0.26,-0.76,,-1.44,-0.31,-0.24,,-1.21,-0.15,0.32,-0.26,-0.79
OC(Cn1cncn1)(Cn1cncn1)c1ccc(F)cc1F [Fluconazole],,2.13,-1.85,-0.29,-1.41,-0.76,-1.78,-1.49,-0.52,,-1.51,,-1.16,-0.64,-1.38,-0.88,-2.16
C=C1c2cccc(O)c2C(O)=C2C(=O)[C@]3(O)C(O)=C(C(N)=O)C(=O)[C@@H](N(C)C)[C@@H]3[C@@H](O)[C@H]12 [Methacycline HCl],,0.09,0.2,-0.83,-0.95,0.5,0.54,-0.49,-0.59,1.43,-0.87,,,-0.23,-0.19,1.08,2.58
COCCCC/C(=N\OCCN)c1ccc(C(F)(F)F)cc1 [Fluvoxamine maleate],12.3 ± 0.13,0.26,0.23,-0.51,-0.03,,-0.09,-0.5,,-0.26,-0.3,,0.06,0.15,-0.43,0.54,-0.64
Cc1ccc(C(=O)C(C)CN2CCCCC2)cc1 (stereo unspecified) [Tolperisone HCl],12.6 ± 0.14,1.01,0.72,-0.15,-0.75,-0.14,-0.34,-0.2,-0.03,-0.34,-0.71,-0.48,-0.56,-0.71,-0.57,,-0.79
